Screens deposited in PubChem BioAssay by National Center for Advancing Translational Sciences (NCATS).
gsp antagonist – gsp mutant antagonism; 0.4% of 340,000 active; Potency, µM (doses to about 76.9 µM), for inactives: at the highest dose activity change, negative = inhibition, actives largely listed as inhibitors; gsp-mutant cells, cAMP HTRF, 30 min; AID 624288; calls by dose curve; cell line not stated here;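 also: intracellular cAMP measured with PDE inhibitor Ro 20-1724 present during compound exposure; % is scaled to controls: 0 for no effect and ±100 for the full control effect; nearly all actives have a fitted effect of over 65% in size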
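Cells, 2000/well, grown 16–24 h in DMEM 10% FBS with 0.5 mg/ml G418, then compounds plus […] (300 uM addition stock), 30 min at 37C. cAMP read by HTRF (cAMP-d2 and anti-cAMP antibody-K in lysis buffer) after 30 min RT.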
Mito fusion act – blocks mitochondrial division or promotes mitochondrial fusion | S. cerevisiae fusion-defective mutant growth rescue, CellTiterGlo 48 h | 0.23% of 320,000 active | Potency, µM (titrated, usually from 46.1 µM), for inactives: top-dose growth rescue (activation), usual class: activators; also: % of control where 0% means no effect; nearly all actives have a fitted effect of over 45% in size
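S. cerevisiae fusion-defective temperature-sensitive mutants (e.g. fzo1-1, mgm1-5) grown 48 h at 37C in YPEG (ethanol/glycerol non-fermentable) medium with 23 nl compound per well; growth rescue read as CellTiterGlo luminescence.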
ALOX12 inh – inhibitors of human 12S-lipoxygenase ALOX12. Potency, µM (series often up to 108 µM), for inactives: top-dose activity change, negative = inhibition, hits mostly inhibitors. AID 1671190. P18054. purified 12hLO, xylenol orange hydroperoxide absorbance. 1.1% of 580,000 active; also: % is scaled to controls: 0 for no effect and ±100 for the full control effect
Target sequence (P18054 whole entry, looked up): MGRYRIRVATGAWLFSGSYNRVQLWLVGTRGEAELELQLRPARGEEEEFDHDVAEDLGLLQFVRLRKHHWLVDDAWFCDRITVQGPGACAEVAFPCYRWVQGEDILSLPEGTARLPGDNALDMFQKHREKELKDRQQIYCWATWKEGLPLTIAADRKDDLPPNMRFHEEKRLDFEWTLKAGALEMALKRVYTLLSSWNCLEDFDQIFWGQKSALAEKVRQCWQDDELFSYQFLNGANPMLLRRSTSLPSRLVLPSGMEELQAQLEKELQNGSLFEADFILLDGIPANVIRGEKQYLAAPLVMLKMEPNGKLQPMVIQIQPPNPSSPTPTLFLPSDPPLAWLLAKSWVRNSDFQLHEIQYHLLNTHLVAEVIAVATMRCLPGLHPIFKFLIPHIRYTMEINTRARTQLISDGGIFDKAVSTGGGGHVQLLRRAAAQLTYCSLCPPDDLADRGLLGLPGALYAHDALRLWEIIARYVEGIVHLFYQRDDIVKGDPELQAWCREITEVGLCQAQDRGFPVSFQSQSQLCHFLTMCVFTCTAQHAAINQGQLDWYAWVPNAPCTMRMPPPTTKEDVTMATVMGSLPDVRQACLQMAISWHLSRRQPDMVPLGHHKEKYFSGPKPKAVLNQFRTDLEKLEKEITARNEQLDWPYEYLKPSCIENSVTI
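Hydroperoxide product was detected by ferrous iron/xylenol orange as the 573 to 405 nm absorbance ratio. Arachidonic acid at 40 uM (final) was turned over for 30 min at room temperature by 150 nM human 12hLO, pH 7.0 Hepes buffer, after 15 min compound preincubation.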
gsp ag – gsp mutant agonism; gsp mutant cells, cAMP HTRF, 30 min; Potency, µM (titrated, usually from 76.9 µM), for the others: at the highest dose activation (cAMP increase), most hits filed as activators; 0.13% of 340,000 active; AID 624287; active = well fitted activation curve with a large enough effect; inconclusive = small, poorly fitted or top-dose-only effect, or another doubt; inactive = no such curve, though single readings can be large or run the other way; cell line not stated here;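 also: phosphodiesterase inhibitor Ro 20-1724 added with compounds to block cAMP breakdown; nearly all actives have a fitted effect of over 60% in size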
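Cells in DMEM/10% FBS with G418 were pretreated with compounds in DMSO plus […] (300 uM stock) for 30 min at 37C. cAMP was measured by HTRF (cAMP-d2 plus anti-cAMP antibody-K) after 30 min at room temperature.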
FUS yeast rescue – suppressors of FUS proteinopathy in yeast; S. cerevisiae FUS-expressing, growth rescue, OD600, 24 h; Potency, µM (series often up to 76.6 µM), actives largely listed as activators; AID 1347120; 0.24% of 390,000 active;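 also: plate controls were DMSO vehicle for no effect and reference control for full effect; nearly all actives have a fitted effect of over 55% in size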
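Steps: raffinose overnight preculture; dilution to OD 0.005 in 2% galactose minimal medium; compound addition (concentration series); 24hr at 30C, 99% humidity; absorbance read at 600 nm.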
The depositor's hits bear a star; i = inactive; ? = inconclusive; · = not tested or not shown; [ ] = dose if it differs, or a comment. Most compounds without a hit are left out; they make up all but 1.6% or so of the library. Unless noted, calls follow the shape of the dose curve; as a rule, active = well fitted curve in the direction sought with a large enough effect; inconclusive = small, poorly fitted or top-dose-only effect, or another doubt; inactive = no such curve, though single readings can be large; an effect the other way counts as inactive or inconclusive. Potency is read from the fitted curve at half-maximal effect.

SMILES	gsp antagonist	Mito fusion act	ALOX12 inh	gsp ag	FUS yeast rescue
CCSc1nnc(NC(=O)C(C)(C(F)(F)F)C(F)(F)F)s1	22µM*	22%	-31%	7%	i
COc1ccc(C2=NOC(C(=O)Nc3ccc(C(C)=O)cc3)C2)cc1OC (stereo not given)	-2%	-1%	6%	22%	i
COc1ccc(N=c2oc3c(OC)cccc3cc2C(=O)NCc2ccco2)cc1OC	-5%	3%	·	-55%	i
CC1CCc2c(nc3ccc4ccccc4c3c2-c2cccc(O)c2)C1 (stereo not given)	·	·	4.5µM*	·	·
COc1ccc(S(=O)(=O)N2CCN(Cc3ccccc3)CC2)cc1	-7%	-2%	16%	-1%	i
Cn1c(=O)c2c(O)c(Cc3ccccc3)c(=O)[nH]c2n(C)c1=O	10%	20µM*	0%	-9%[15.4 µM]	i
Cc1ccccc1CN1C(=O)CS/C1=N/N=C/c1ccco1	-5%	4%	40µM*	29%	i
Fc1ccc(/C=N/Nc2ccc(Cl)c(Cl)c2)cc1F	·	·	5µM*	·	·
CCCOc1ccc(NC(=O)c2cccc(OCC)c2)c2cccnc12	·	·	40%	·	·
CCCn1nc(C(=O)Nc2ccc(Br)c(C(F)(F)F)c2)c2ccccc2c1=O	·	·	1%	·	·
CC(C)C(=O)N/N=C/C=C/c1ccccc1	·	·	0%	·	·
O=C(Nc1ccccc1)C1CCCO1 (stereo not given)	·	·	-2%	·	·
CC(C)Nc1nc(C(=O)Nc2nccs2)cs1	·	·	7%	·	·
COC(CN(C)C(=O)c1cc(Nc2ccc(C)c(C)c2)nc2ccccc12)OC	·	·	-4%	·	·
CCCCCn1nc(C(=O)Nc2cccc(C(=O)OC)c2)c2ccccc2c1=O	·	·	-5%	·	·
O=C(Cn1cnc2sc3c(c2c1=O)CCC3)NC1CCCc2ccccc21 (stereo not given)	·	·	8%	·	·
CC(NC(=O)c1ccc(F)cc1)c1cccc(NS(C)(=O)=O)c1 (stereo not given)	·	·	4%	·	·
CCC(CC)NC(=O)C1CCc2nc(N3CCN(C(=O)C(C)C)CC3)sc2C1 (stereo not given)	·	·	35µM*	·	·
COC(=O)c1c(C)sc(-c2c(-c3ccc(F)cc3)[nH]c3[nH]c(=O)[nH]c(=O)c23)c1O	·	·	45µM*	·	i
COc1ccc(-c2nnsc2C(=O)NCCC(C)C)cc1	·	·	18%	·	·
C/C(=N/Nc1ccc(F)cc1F)c1ccccc1Br	·	·	50µM*	·	·
O=C(CCS(=O)(=O)c1cc2c3c(c1)CCN3C(=O)CC2)Nc1ccc(F)c(Cl)c1	·	·	14µM*	·	·
Cc1ccccc1CN1CCN(C(=O)c2cccc3ccccc23)CC1	-5%	10%	2.8µM*	1%	i
O=C(c1ccccc1F)N1CCC2(CC1)NCCc1c2[nH]c2ccccc12	·	·	25%	·	·
Cc1nc(-c2ccc3c(c2)-c2ccccc2C3)cs1	·	·	0.32µM*	·	·
SMILES	gsp antagonist	Mito fusion act	ALOX12 inh	gsp ag	FUS yeast rescue
COc1cccc(Nc2nc(-c3cccnc3)cs2)c1	-6%	5%	12%	-9%	i
COc1ccc(-c2c(C)oc3cc(OC(=O)c4cccs4)ccc3c2=O)cc1	·	·	7%	·	·
c1ccc2cc(-c3cc4ccccn4c3)ccc2c1	-3%	2%	?	-10%	?
CCC(=O)NC(=S)Nc1ccc2oc(-c3ccc(OC)cc3)nc2c1	4%	-7%	-7%	?	i
CN(C)C(=O)C(Sc1nnc(-c2cc(Cl)ccc2Cl)n1N)c1ccccc1 (stereo not given)	·	·	31%	·	·
COc1ccc(OCC(=O)Nc2ccc(C(=O)Nc3ccccc3C(=O)O)cc2)cc1	40µM*	-1%	?	16%	i
CCC(=O)Oc1ccc2c(-c3cc4ccccc4oc3=O)cc(=O)oc2c1	·	·	-7%	·	·
COc1ccc(C(=O)COc2ccc3c(c2)OCO3)cc1OC	·	·	45µM*	·	·
Nc1cc(=O)[nH]c(SCC(=O)N2N=C(c3ccc(Cl)cc3)CC2c2ccco2)n1 (stereo not given)	-7%	2%	40µM*	1%[15.4 µM]	i
O=C(Nc1ccccc1)Nc1cc(OCC(F)(F)F)cc(OCC(F)(F)F)c1	32µM*	-19%	-6%	-3%[15.4 µM]	i
COCCn1c(-n2nc(C)cc2C)nc2c1c(=O)n(CC(=O)OC)c(=O)n2C	·	·	19%	·	·
C[C@@H](c1ccccc1)N1C[C@@H](COCc2ccccc2)Oc2cc(N3CCC[C@H]3C(N)=O)ccc2S1(=O)=O	·	·	-2%	·	22µM*
O=C(CC[C@@H]1CNC(=O)[C@@H]2C[C@H](NCc3ccc(F)cc3)CN12)NCc1ccccc1	·	·	85%[176 µM]	·	·
COc1cc2c(cc1OC)C(C[C@H]1CN(C(=O)c3ccco3)CC[C@H]1CC(=O)O)=NCC2	·	·	56µM*	·	·
CN(C)c1cccc(C(=O)N2CCC3(CC2)NC(=O)N(c2cccc(F)c2)N3)c1	·	·	2.2µM*	·	·
N#C/C(=C\c1ccccc1)c1ccccn1	5%	4%	-23%	-35%	i
COc1ccc(NC(=O)COc2ccccc2C(N)=O)cc1S(=O)(=O)N1CCCCC1	·	·	-22%	-1%	i
Cc1cc(/C=C2\SC(=S)NC2=O)c(C)n1-c1cccc(O)c1	-24%	4%	40µM*	-2%	i
Cc1ccc(/C(=N\O)c2oc3c(C)c4oc(=O)cc(C)c4cc3c2C)cc1	17%	7.1µM*	0%	11%	i
CCC(C)Sc1cc(-c2nc3cc(C)ccn3c2NC2CCCCC2)ccc1OC (stereo not given)	32µM*	·	?	?	?
Clc1ccccc1-c1cncnc1NCc1cccs1	·	·	35µM*	·	·
O=[N+]([O-])c1ccccc1-c1ccc(C(=S)N2CCCC2)o1	-5%	7%	40µM*	-17%	?
Cc1ccc(-c2nc3c(c(=O)c4ccccc4n3C)c(=O)n2Cc2ccco2)cc1	-16%	-4%	18%	2%[15.4 µM]	i
CNC(=O)c1[nH]nc2c1CCc1ccccc1-2	7%	10µM*	63%	-14%[15.4 µM]	i
CN(C)C(=O)c1nc(C(C)(C)C)c2cnccn12	·	·	-2%[12.5 µM]	·	·
SMILES	gsp antagonist	Mito fusion act	ALOX12 inh	gsp ag	FUS yeast rescue
Cc1ccc(-c2nnc(N3CCN(S(C)(=O)=O)CC3)c3ccccc23)cc1	-26%	28%	0%	-3%	i
CS(=O)(=O)Nc1cccc(-c2nc(NCc3cccnc3)c3ccccc3n2)c1	·	·	-26%	·	·
COc1cc(Cl)cc(C(c2c(C(=O)O)[nH]c3ccccc23)c2c(C(=O)O)[nH]c3ccccc23)c1O	1%	-4%	16µM*	27%	i
CCNC(=O)COC(=O)c1cc(-c2ccco2)nc2ccccc12	-8%	3%	7.1µM*	-23%	i
NC(=O)COc1c(Cl)cc(Cl)cc1Br	·	·	10%	·	·
COc1ccc(C)cc1NC(=O)c1ccccc1NS(=O)(=O)c1ccc(Cl)s1	35µM*	-14%	?	8%	i
